HGIII-sPLA2 inh – Inhibits HGIII-sPLA2 liposome hydrolysis, primary screen | Q9NZ20 | QFRET BODIPY PC-A2 liposome hydrolysis, fluorescence | inhibition, % at 12.2 µM | hit rate 0.56% among 370,000 | AID 743126;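 active = inhibition above mean plus 3 SD of compounds lying within the high and low control bounds, cut at about 19% in these data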;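 note: 0% = median of test compound wells and 100% = no enzyme DMSO wells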
Rtt109 Vps75 – blocks Candida albicans Rtt109/Vps75 acetyltransferase activity. hit rate 0.16% among 330,000. purified Rtt109/Vps75, ThioGlo CoA-SH fluorescence, 4 h. inhibition, % at 34.9 µM;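 active = inhibition of at least 50% in every replicate; inconclusive = best replicate reaches 50% inhibition but some replicates fall short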
Myeloid diff 2 – compounds promoting myeloid differentiation; calls only at 10 µM; AID 624256; hit rate 1% among 360,000; ER-HoxA9 myeloid progenitors, lysozyme-GFP differentiation, flow cytometry;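 active = normalized GFP-positive differentiation at or above the plate's own cutoff, the solvent-only control mean plus 3 SD; inconclusive = no clear call, values can overlap the other calls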;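 note: cells exposed to compound for four days before flow analysis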
ABHD5 PLIN5 PPI – blocks binding of human ABHD5 to perilipin-5; hit rate 0.78% among 360,000; inhibition, % at 4 µM; Split G. princeps luciferase complementation, luminescence, 4 h; Q00G26+Q8WTS1;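 active = inhibition above the mean inhibition across every tested compound plus 3 SD, cut at about 22% in these data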;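 note: 0% = DMSO only wells and the 100% control is not disclosed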
DAGLB inh – blocks human DAGLB lipase activity; Q8NCG7; HEK293T DAGLB membrane lysate, EnzChek fluorogenic substrate; inhibition, % at 5.17 µM; hit rate 0.059% among 340,000; AID 504411; in the data active = inhibition above about 34%;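 note: 0% = enzyme with vehicle and 100% = wells lacking enzyme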
Target sequence (Q8NCG7 whole entry, looked up): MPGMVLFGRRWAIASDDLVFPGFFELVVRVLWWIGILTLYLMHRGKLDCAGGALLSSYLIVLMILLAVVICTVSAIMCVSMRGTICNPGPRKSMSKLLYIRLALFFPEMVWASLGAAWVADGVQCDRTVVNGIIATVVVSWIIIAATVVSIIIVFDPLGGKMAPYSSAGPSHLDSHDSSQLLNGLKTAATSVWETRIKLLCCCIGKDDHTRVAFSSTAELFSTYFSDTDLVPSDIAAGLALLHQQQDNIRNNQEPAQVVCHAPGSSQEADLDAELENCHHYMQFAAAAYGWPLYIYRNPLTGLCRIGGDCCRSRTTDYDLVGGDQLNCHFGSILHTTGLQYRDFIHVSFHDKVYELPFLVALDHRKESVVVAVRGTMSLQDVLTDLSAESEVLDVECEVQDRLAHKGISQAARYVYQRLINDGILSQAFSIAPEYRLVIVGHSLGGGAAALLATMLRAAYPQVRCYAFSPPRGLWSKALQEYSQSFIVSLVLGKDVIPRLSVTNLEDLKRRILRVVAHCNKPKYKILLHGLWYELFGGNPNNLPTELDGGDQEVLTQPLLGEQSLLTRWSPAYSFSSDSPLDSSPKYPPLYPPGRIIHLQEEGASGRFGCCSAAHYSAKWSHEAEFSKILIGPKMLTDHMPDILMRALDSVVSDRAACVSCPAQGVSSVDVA
Cardio protect – protects H9c2 cardiomyocytes from peroxide injury | H2O2 injury protection, ATPLite, 2 h | protection from H2O2 cell death, % at 20 µM | hit rate 0.63% among 360,000;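 active = compounds giving at least 50% protection of heart cells from peroxide-induced death in the single-dose screen, raw or plate-pattern-corrected value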;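 note: 0% = DMSO wells with peroxide and 100% = DMSO wells without peroxide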
Active calls of the source: *; i = inactive; ? = inconclusive; nt = not tested or not shown; + = active, no number. Rows were chosen to be rich in hits. Some 2.9% of all compounds tested hit in one or more screens of this group.

SMILES	HGIII-sPLA2 inh	Rtt109 Vps75	Myeloid diff 2	ABHD5 PLIN5 PPI	DAGLB inh	Cardio protect
NNC(=O)c1oc2nc(-c3ccccc3)cc(-c3ccccc3)c2c1N	-6.2	8.2	+	-29.3	0.6	-0.4
COc1ccc(O)c(/C=N/NC(=O)c2ccc(CSc3nc(C)cc(C)n3)cc2)c1	7.9	-0.4	?	-5.4	2.3	56.7*
Cc1ccc(NC(=O)CCC(=O)Nc2nnc(C3CCCCC3)s2)cc1	-2.1	14.4	+	7.7	-0.1	0.8
CC(=O)Nc1nonc1NC(=O)CSc1nc2ccccc2o1	1.3	-11.2	+	-1.3	1.6	4.4
COc1cc(C(=O)n2nc(C)cc2C)cc(OC)c1OC	-3.0	0.9	i	2.0	0.5	4.9
Cc1ccc(CN2CC(N3CCN(Cc4cccc(C)c4)CC3)CS2(=O)=O)cc1 (centres undefined)	-7.6	nt	i	4.4	nt	-0.6
Cc1nnn(-c2nonc2N)c1C(=O)N/N=C/c1ccccc1O	1.1	-4.9	i	1.5	3.1	54.5*
Cc1nn(-c2ccccc2)c(C)c1/C=C/C(=O)OCC(=O)NC1CCS(=O)(=O)C1 (centres undefined)	2.0	17.2	i	2.4	-2.4	-5.9
COc1cc2ccccc2cc1C(=O)Nc1ccc(Br)cn1	10.4	59.2*	i	7.0	-4.8	-5.9
Cc1cc(NC(=O)CCS(=O)(=O)c2nc(-c3ccccc3)cc(C(F)(F)F)n2)no1	11.2	2.3	i	42.5*	-5.3	12.3
Cc1cc(C)c(C#N)c(SCCS(=O)(=O)c2ccc(C(C)(C)C)cc2)n1	7.3	-16.4	+	-0.7	-1.6	-24.0
Cc1ccc(NC(=O)C2CCN(c3ncnc4sc(C)c(C)c34)CC2)cc1S(=O)(=O)N(C)C	-25.2	2.6	i	-4.4	-0.4	-1.0
O=[N+]([O-])c1cc(Br)cc(/C=N/n2cnnc2)c1O	2.2	20.3	i	-0.3	18.3	-12.0
O=[N+]([O-])c1cccnc1S(=O)(=O)c1ccccc1	3.5	-3.8	?	22.4*	-22.7	-19.9
CC1Cc2ccccc2N1C(=O)CSc1nc2c(c(=O)n(C)c(=O)n2C)n1Cc1ccc(F)cc1 (centres undefined)	-2.4	14.3	i	-0.9	-2.4	50.4*
COC(=O)c1c(NC(=O)c2ccccc2N(C)S(=O)(=O)c2ccccc2)sc2c1CCCC2	5.6	3.7	+	3.1	-3.6	-12.4
O=C1c2ccccc2C(=O)N1Nc1ccccc1	9.0	-7.2	i	0.3	-0.2	-5.1
O=C(NC(NC(=S)N1CCOCC1)C(Cl)(Cl)Cl)c1ccc(Cl)cc1 (centres undefined)	-19.2	-7.5	+	-6.5	-3.7	-7.2
CC(=O)Nc1ccc(NC(=O)CCc2nc3ccccc3c(=O)[nH]2)cc1	5.3	nt	i	-7.5	-0.5	11.0
COc1ccc(S(=O)(=O)N(C)CC(=O)NCCCN2CCOCC2)cc1C	4.4	-3.0	i	-6.3	-0.6	4.7
O=C(Nc1ccccc1)c1ccc(-c2ccc(Br)cc2)o1	-11.7	2.4	i	-4.7	-6.1	-7.6
O=C(COC(=O)c1ccccc1Br)NC1CCCC1	1.3	0.4	+	4.7	-0.9	1.9
COc1ccc(CNc2ccc3c(c2)CCC3)cc1Br	14.1	3.7	i	-8.0	0.0	-4.1
C[C@@H]1CN([C@@H](C)CO)C(=O)CCCn2cc(nn2)CO[C@H]1CN(C)C(=O)OCc1ccccc1	5.3	nt	i	0.8	0.4	10.5
CC(C)C1C(=O)N(Cc2cn(CCC3OCCCO3)nn2)CCS(=O)(=O)N1Cc1ccc(-c2cccc(N(C)C)c2)cc1 (centres undefined)	6.8	nt	i	-2.2	-0.2	1.4
SMILES	HGIII-sPLA2 inh	Rtt109 Vps75	Myeloid diff 2	ABHD5 PLIN5 PPI	DAGLB inh	Cardio protect
COc1ccc(-c2cc(-c3nnc(COC(=O)C4CC4)o3)c3ccccc3n2)cc1OC	-9.5	-5.8	i	2.6	0.6	80.5*
CCOc1ccc(C2NC(=O)C(C#N)=C(S)N2c2cccc(C)c2)cc1OC (centres undefined)	10.6	?	i	-1.8	-1.0	-5.0
O=C(/C=C/c1ccncc1)c1cc(Cl)ccc1O	-19.5	-1.9	+	5.6	5.0	-0.8
COC(=O)C1=CNC=C(C(=O)OC)C1c1ccc(Cl)cc1	2.2	-256.0	+	-5.2	-1.0	5.6
COC(=O)Cc1ccc(OC2(C)CCN(Cc3csc4ccccc34)C2)cc1 (centres undefined)	9.0	nt	nt	0.8	nt	-11.2
Cc1cc(NC(=O)C(C)SCC(=O)N(C)CC(=O)Nc2ccc(F)cc2)no1 (centres undefined)	12.8	3.2	i	23.1*	-1.8	7.5
Cc1[nH]c(C)c(S(=O)(=O)N2CCCCC2)c1C(=O)N1CCCCC1	3.4	2.7	i	-1.3	-1.1	1.6
Cc1c(NS(=O)(=O)c2cc(C(=O)OCC(=O)N3CCC(C)CC3)ccc2Cl)c(=O)n(-c2ccccc2)n1C	-10.2	-8.3	i	2.7	0.6	-4.6
CC(=O)OCCNc1cc(SC(C)C)c2nonc2c1[N+](=O)[O-]	3.1	3.3	nt	-8.6	2.3	-3.2
O=C(COC(=O)c1ccc2c(c1)C(=O)N(Cc1ccco1)C2=O)NCC(F)(F)F	12.9	15.4	?	-5.6	-3.1	6.7
Cc1cccc(N2C(S)=C(C#N)C(=O)NC2c2ccco2)c1 (centres undefined)	7.0	7.6	i	-10.7	-2.3	15.4
c1cc2c(cc1-c1csc(NNC3=NCCCCC3)n1)OCCO2	10.7	nt	nt	nt	nt	nt
CSc1nncc(-c2ccc(F)cc2)n1	10.3	-12.8	i	0.9	0.4	23.4
CCCNC(=O)c1onc(CSc2ccc(F)cc2)c1C(=O)NCC1CC1	-5.9	-3.4	i	5.4	-4.9	-0.1
Cc1ncc(CO)c(/C=N/NC(=O)c2cc(Br)ccc2O)c1O	7.3	4.1	i	4.1	4.2	50.1*
COc1ccc(S(=O)(=O)N(C)c2ccc(C(=O)N3CCCCC3)cc2)cc1	-3.9	4.9	i	-2.5	-1.6	-12.9
CC(=O)Oc1ccc(N(C(C)=O)S(=O)(=O)c2ccc(C)cc2)c2ccccc12	-17.9	13.8	+	2.5	-1.4	6.6
CC[C@H](C)C(C(=O)N1CCN(C(=O)OC(C)(C)C)CC1)n1cc(C(Cc2ccc(O)cc2)NC(=O)OC(C)(C)C)nn1 (some centres undefined)	-14.2	-4.0	i	-6.5	-3.0	50.6*
Cc1ccc(NC(=O)CSc2nnc(-c3cnccn3)n2Cc2ccco2)cc1	-4.8	-4.9	i	8.2	-2.4	-0.8
CCN=c1scc(-c2ccccc2)n1/N=C/c1ccccn1	nt	6.9	+	-7.4	-13.3	-11.6
CCCCCCCCCCCCCCCC[N+](C)(C)CC	-11.1	74.3*	?	13.4	6.2	-41.1
CS(=O)(=O)N1N=C(c2ccc(Br)cc2)CC1c1ccc2c(c1)OCO2 (centres undefined)	nt	-20.0	+	-1.0	-2.3	-9.9
COc1ccccc1CNc1ccc2c(c1)CCC2	2.4	-6.8	+	-14.3	2.0	8.0
COc1ccc(C=NNc2ccc([N+](=O)[O-])cc2S(=O)(=O)Nc2ccccc2C(=O)O)cc1OC	-42.7	-1.8	i	7.5	15.3	-0.9

Screening data as filed in PubChem.
